Shown are actives, neighbours in structure and some others; about 3.1% of the full set was active somewhere.
Vif-APOBEC3F blk: Vif-A3F binding inhibition. HeLa A3F-eYFP + Vif (tagged APOBEC3F with the HIV-1 protein that degrades it), YFP fluorescence increase. Potency, µM (series often up to 46.1 µM). 390,000 tested, 0.2% active; also: nearly all actives have a fitted effect of over 65% in size
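HeLa cells stably expressing Vif plus C-terminally eYFP-tagged A3F were seeded, incubated overnight at 37 deg C, dosed with compound, incubated overnight again at 37 deg C. Yellow fluorescence (Ex 488/Em 500-530) reported blocked Vif-mediated A3F-eYFP degradation.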
Vif-A3G inh: Vif-A3G binding inhibition. HeLa A3G-eYFP + Vif (tagged APOBEC3G with the HIV-1 protein that degrades it), YFP fluorescence, overnight. Potency, µM (titrated, usually from 46.1 µM), usual class: inhibitors. Q9HC16. 410,000 tested, 0.076% active; also: nearly all actives have a fitted effect of over 60% in size
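Read-out is eYFP fluorescence (Ex 488/Em 500-530) from Vif-expressing HeLa A3G-eYFP cells; more signal means A3G escaped Vif-mediated degradation. Cells plated overnight, compound pinned in, incubated overnight at 37 deg C.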
VDR inhibitor: vitamin D3 receptor (human) inhibition; VDR-SRC2-3 peptide fluorescence polarization, 2 h; 400,000 tested, 0.93% active; P11473; Potency, µM, hits mostly inhibitors
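Fluorescence polarization assay measuring small-molecule disruption of VDR binding to the coregulator peptide SRC2-3. Compounds were pin-transferred (23 nl) into the reagent mix and incubated 2 h at room temperature before reading.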
PLK1 PBD inh: inhibitors of human PLK1 polo-box domain binding. P53350. Plk1 PBD binding of FITC phosphopeptide, fluorescence polarization. Potency, µM, hits mostly inhibitors. 360,000 tested, 2.8% active. AID 720504; also: series mostly up to about 57 µM; nearly all actives have a fitted effect of over 65% in size
Target sequence (P53350 whole entry, looked up, the tested form may be a part): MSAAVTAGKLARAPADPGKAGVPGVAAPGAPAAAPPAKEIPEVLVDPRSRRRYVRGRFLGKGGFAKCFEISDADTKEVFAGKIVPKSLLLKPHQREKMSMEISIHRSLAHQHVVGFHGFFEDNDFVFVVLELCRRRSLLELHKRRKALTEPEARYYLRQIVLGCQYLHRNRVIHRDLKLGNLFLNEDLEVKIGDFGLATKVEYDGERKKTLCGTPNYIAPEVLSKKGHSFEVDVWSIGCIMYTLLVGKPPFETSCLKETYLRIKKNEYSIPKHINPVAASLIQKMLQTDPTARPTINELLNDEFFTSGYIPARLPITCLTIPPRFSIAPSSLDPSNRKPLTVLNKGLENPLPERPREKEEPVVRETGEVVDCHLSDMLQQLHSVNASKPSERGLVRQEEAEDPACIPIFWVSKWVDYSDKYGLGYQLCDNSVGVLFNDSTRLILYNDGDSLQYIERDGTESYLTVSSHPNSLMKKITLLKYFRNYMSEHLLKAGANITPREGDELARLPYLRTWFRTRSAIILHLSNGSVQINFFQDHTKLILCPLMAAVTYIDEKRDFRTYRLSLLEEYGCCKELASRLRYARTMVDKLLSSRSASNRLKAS
TSHR antag: antagonists of human thyroid stimulating hormone receptor; activity change, negative = inhibition, % at 11.5 µM; AID 504810; TSHR-expressing cells, TSH-stimulated cAMP HTRF, 2 h; hits give low values; P16473; 330,000 tested, 0.2% active;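 active = activity change below a set negative limit, meaning inhibition stronger than a set level, cut at about -70% in these data; inconclusive = activity change between two set negative limits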
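Read-out is FRET at 665 nm (cryptate excitation 337 nm) from a cryptate-tagged anti-cAMP antibody, competed by cell cAMP against cAMP-d2. Compounds are tested on freshly harvested TSHR cells challenged with 4nM TSH (EC80) for 2 hours at 37 deg C.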
A number is an active result; i = inactive; ? = inconclusive; nt = no result given. Unless noted, calls follow the shape of the dose curve; as a rule, active = well fitted curve in the direction sought with a large enough effect; inconclusive = small, poorly fitted or top-dose-only effect, or another doubt; inactive = no such curve, though single readings can be large; an effect the other way counts as inactive or inconclusive.

SMILES | Vif-APOBEC3F blk | Vif-A3G inh | VDR inhibitor | PLK1 PBD inh | TSHR antag
CCN(CC)S(=O)(=O)c1ccc(N2CCCCC2)c(NC(=O)/C(C#N)=C/c2ccc(OC)cc2)c1 | i | i | i | i | i
Clc1ccc(Sc2cc(Cl)c(Cl)cc2Cl)cc1 | nt | nt | i | nt | nt
C=CCOc1ccc(C2C(C(=O)c3ccco3)=C(O)C(=O)N2c2nnc(C)s2)cc1 (stereo not drawn) | i | i | ? | 21µM | i
COc1ccc2[nH]cc(CCNc3ccnc(-c4ccc(N(C)C)cc4)n3)c2c1 | nt | nt | i | nt | nt
CCOC(=O)C1=C(CNCc2ccccc2)NC(=O)NC1c1ccc(C)cc1 (stereo not drawn) | i | i | i | nt | nt
CCCNC(=O)[C@H]1O[C@@H]1C(=O)N[C@H](C(=O)N1CCC[C@H]1C(=O)OC)[C@@H](C)CC | nt | nt | i | nt | nt
O=C(O)Cc1sc(Nc2ccccc2)nc1-c1cccs1 | i | i | 79µM | 21µM | i
O=C(/C=C/Sc1ccc(C(F)(F)F)cn1)c1ccccc1 | i | i | 79µM | i | i
CN(C)c1ccc(/C=C2\C=Cc3ccccc32)c(Cl)c1 | nt | i | nt | nt | nt
CCOC(=O)c1c(NC(=S)NC)sc2c1CC(C)(C)SC2 | i | i | ? | 24µM | i
O=[N+]([O-])c1cccc(-c2nc(-c3ccncc3)no2)c1 | i | i | i | i | i
CCC(c1nnc(SCC(=O)Nc2cc(C)on2)o1)N(C)C (stereo not drawn) | i | i | i | ? | i
COc1cc(C(=S)N2CCC(C(N)=O)CC2)ccc1O | i | i | i | 27µM | i
C=CCn1c(C)cc(C(=O)CSc2nc3ccccc3c(=O)[nH]2)c1C | i | i | i | 12µM | i
CC(=O)NC(Cc1ccc(C)cc1)C(=O)NC1CCN(C(=O)c2ccc([N+](=O)[O-])cc2)CC1 (stereo not drawn) | i | i | i | i | i
CCC(=NN=C(CC)c1ccccc1O)c1ccccc1O | i | i | i | i | nt
C=CCOC(=O)N[C@H](c1cccc(C(F)(F)F)c1)C(C(C)=O)C(C)=O | nt | nt | i | nt | nt
O=C(N/N=C\CCc1ccccc1)c1ccco1 | i | i | ? | 15µM | i
COc1cc(/C=N/Nc2nc(=O)[nH]nc2C)cc(OC)c1O | i | i | i | 21.2µM | i
COC(=O)/C(=C/c1c[nH]c2ccccc12)[N+](=O)[O-] | i | i | i | 2.4µM | i
Cc1cc(C)c(S(=O)(=O)Nc2nnc(C)s2)c(C)c1 | i | i | ? | 3.4µM | i
O=[N+]([O-])c1cc(Cl)ccc1Nc1nc(Nc2ccc(Cl)cc2[N+](=O)[O-])nc(N2CCOCC2)n1 | nt | i | i | nt | nt
CC(=O)N1c2ccccc2C2(O)N=C(C)SC12 (stereo not drawn) | i | i | ? | 5.3µM | i
O=C(Cn1cnc2onc(-c3ccc(Cl)cc3)c2c1=O)Nc1ccc(F)cc1 | i | i | i | nt | nt
O=C1C=CC2(O[C@H](c3ccccc3)[C@@H](c3ccccc3)O2)[C@H](Sc2ccccc2O)C1 | i | ? | 10µM | 2.4µM | nt
SMILES | Vif-APOBEC3F blk | Vif-A3G inh | VDR inhibitor | PLK1 PBD inh | TSHR antag
Cc1ccc(NC(=O)Cc2nn(C)c(=O)c3ccccc23)cc1F | i | i | ? | 2.99µM | i
O=C(Nc1ccc2cn[nH]c2c1)c1c(Cl)cccc1Cl | i | i | i | ? | i
C=CCn1c(SCC#N)nc2ccc(Cl)cc2c1=O | nt | i | i | nt | nt
Clc1nc(NCc2cccs2)c2[nH]cnc2n1 | nt | i | ? | nt | nt
Cc1c(Cl)sn(-c2ccc(Cl)cc2)c1=O | i | i | 45µM | 2.7µM | -88
Fc1ccc(OCc2nc3ccccc3s2)cc1 | ? | i | i | i | i
CC(=O)c1ccccc1NC(=O)CSCc1nc2sc(C)c(C)c2c(=O)[nH]1 | i | i | i | i | i
CC(=O)N1c2ccc(S(=O)(=O)NCCC(=O)NCCc3ccc(C)cc3)cc2CC1C (stereo not drawn) | i | i | ? | 29.9µM | i
Cc1ccc(C(=O)c2cc([N+](=O)[O-])ccc2N2CC(C)OC(C)C2)cc1 (stereo not drawn) | i | ? | 89.1µM | ? | i
COc1cc2c(C=O)c3c4c(cc(OC)c(OC)c4c2cc1OC)CCN3C | nt | nt | i | nt | nt
O=[N+]([O-])c1cccc(C(=S)N2CCN(c3ccccc3)CC2)c1 | i | i | ? | 12µM | i
Cc1ccc(-n2c3c(c(=O)[nH]c2=O)C(NC(=O)c2ccccc2F)(C(F)(F)F)C(=O)N3)cc1C (stereo not drawn) | i | i | i | nt | nt
Cc1cccc2c(=O)c(-c3ccc4c(c3)OCO4)c(NC(=O)c3ccco3)oc12 | i | i | i | 23.8µM | i
COc1cccc(CNC(=O)CCNC(=O)c2ccc(Br)o2)c1 | i | i | ? | 13.4µM | i
COc1cc(C)c(NC(=O)C(=S)NCCc2ccccc2)cc1C | i | i | ? | 11.9µM | i
N=C(N)c1ccc(N)cc1 | i | i | i | i | i
C=CCNC(=O)CSc1cc([N+](=O)[O-])cc(S(=O)(=O)Cc2ccccc2)c1 | i | i | i | ? | i
CC(=O)N1N=C(c2ccc(NS(C)(=O)=O)cc2)CC1c1ccc2nccnc2c1 (stereo not drawn) | i | i | i | i | i
COc1ccc(/C=C2\Cc3ccccc3C2=O)cc1OC | i | i | i | i | i
CCC(=O)NC(c1cccs1)c1cc(Br)c2cccnc2c1O (stereo not drawn) | nt | nt | nt | nt | i
Oc1ccc2ccccc2c1/C=N/c1nccs1 | i | i | i | 18.9µM | i
Cc1ccc(CCNS(=O)(=O)c2c(C)nc3sc(C)c(C)n3c2=O)cc1 | i | i | i | nt | nt
CCC1Nc2ncnc(N3CCN(c4ccccc4)CC3)c2N(Cc2ccc(OC)cc2)C1=O (stereo not drawn) | i | i | i | i | i
CC(=O)c1cccc(NC(=O)C2C3C=CC(C3=C(c3ccccc3)c3ccccc3)C2C(=O)O)c1 (stereo not drawn) | i | i | i | 34µM | i
Nc1[nH]n(-c2ccccc2)c(=O)c1N=Nc1ccc2ncsc2c1 | i | i | ? | 26.7µM | i
O=C(c1cc(-c2ccc(Cl)c(Cl)c2)on1)N1CCCCCC1 | i | i | i | i | i

From PubChem
